In PubChem BioAssay AID720532 (National Center for Advancing Translational Sciences (NCATS), 2013):
About 1,200 (6.7%) of roughly 18,000 compounds were called active. Roughly 16% stayed inconclusive and do not appear here. Many of the other results were omitted from the sample, so actives are more common in it than they were. A number with no mark means an inactive call. The call rests on the fitted dose curve; tested in HEK293 cells.

assay: qHTS for Inhibitors of binding or entry into cells for Marburg Virus; conditions: Marburg virus pseudotype entry/binding inhibition, cell-based; series mostly up to 49.2 µM; activity change, negative = inhibition: at the top concentration
On the % scale 0 is the no-effect control and ±100 the full control effect; potency means the concentration at half of the fitted maximal effect.

| Structure (SMILES) | activity change, negative = inhibition | Potency |
| --- | --- | --- |
| CCCC[C@]12Cc3cc(C#N)ccc3[C@H](O1)c1c(cc(-c3ccccc3)oc1=O)O2 | 9.58% [at 8.59 µM] | – |
| Cc1cc2c(nc1C)CCCCN2C[C@H](C)ON=C1[C@H]2CCn3c(=O)n(-c4ccccc4)c(=O)n3[C@@H]2[C@H](O)[C@@H]2O[C@H]12 | 26% [at 8.59 µM] | – |
| COc1cc(OC)c2c(c1Cl)OC1(C2=O)C(O)=CC(=O)CC1C (centres undefined) | -5.71% | – |
| CN1CCCC1CCO[C@@](C)(c1ccccc1)c1ccc(Cl)cc1 (some centres undefined) | – | 10 µM (active) |
| C/C=C/C1=C(C(=O)O)N2C(=O)[C@@H](NC(=O)[C@H](N)c3ccc(O)cc3)[C@H]2SC1 | 33.3% | – |
| COc1ccc([C@]23Cc4cc(OC)c(OC)cc4[C@H](O2)c2c(cc(C)oc2=O)O3)cc1 | 8.88% [at 8.59 µM] | – |
| C=C1/C(=C\C=C2\CCCC3(C)C2CCC3C(C)/C=C/C(O)C2CC2)CC(O)CC1O (centres undefined) | -5.17% | – |
| CCCCC/C=C\C/C=C\CCCCCCCCCC(N)=O | -10.4% | – |
| CSc1ccccc1N1CCN(CCCCCC(=O)NC2CCCc3ccccc32)CC1 (centres undefined) | – | 10 µM (active) |
| CCCC(C(=O)OCCN(CC)CC)(c1ccccc1)c1ccccc1 | – | 15.8 µM (active) |
| Brc1ccc(C2=NCCC(c3ccccc3)O2)cc1 (centres undefined) | 8% | – |
| C[C@H]1C/C=C/[C@@H]2[C@@H]3O[C@]3(C)[C@@H](C)[C@H]3[C@H](Cc4ccccc4)NC(=O)[C@]32OC(=O)O/C=C/[C@](C)(O)C1=O | – | 0.251 µM (active) |
| COC(=O)C1=C(C)N(Cc2ccccc2)C(=NCCc2ccc([N+](=O)[O-])cc2)NC1c1cccc(F)c1 (centres undefined) | 9.24% [at 8.59 µM] | – |
| N#Cc1cccc(CS(=O)(=O)c2nnnn2-c2cc(C(F)(F)F)cc(C(F)(F)F)c2)c1 | -6.48% | – |
| Nc1ccc2c3c(cccc13)C(=O)NC2=O | 17.5% | – |
| C[C@@]12CC[C@H]3[C@@H](CC[C@]4(O)C[C@H](O)CC[C@@]34C=O)[C@]1(O)CC[C@@H]2C1=CC(=O)OC1 | – | 1 µM (active) |
| CC(=O)C1=C(C)N(Cc2ccccc2)C(=O)NC1c1cccs1 (centres undefined) | 3.55% [at 8.59 µM] | – |
| COc1ccccc1C1CN(CCNC(=O)C2=CCCC2)Cc2ccccc2O1 (centres undefined) | -15.4% | – |
| Nc1ncnc2c1ncn2C1CC(O)C(CO)O1 (centres undefined) | 11.5% | – |
| Cc1cccc([C@H]2[C@@H]3C=CC[C@@H](C)[C@@H]3C(=O)N2Cc2ccccc2)c1 | -5.81% | – |
| CC12C=C(C=Cc3ccc(F)cc3)C(C)(C1)C(c1ccc(F)cc1)CC2=O (centres undefined) | 8.67% [at 8.59 µM] | – |
| COCCN1C(=S)NC(c2cccc(F)c2)C(C(=O)OC)=C1C (centres undefined) | 20.9% [at 8.59 µM] | – |
| CC(=O)Oc1c2c(c3c(c1CC=C(C)C)O[C@@]14C(=CC5CC1C(C)(C)OC4(C/C=C(\C)C(=O)O)C5=O)C3=O)OC(C)(CCC=C(C)C)C=C2 (some centres undefined) | – | 3.55 µM (active) |
| COc1ccc(CC(N)C(=O)NC2C(O)[C@H](n3cnc4c(N(C)C)ncnc43)O[C@@H]2CO)cc1 (some centres undefined) | – | 3.98 µM (active) |
| COC(=O)c1cc(C(=O)OC)n2ccc3cc(OC)c(OC)cc3c12 | 51.8% [at 8.59 µM] | – |

| Structure (SMILES) | activity change, negative = inhibition | Potency |
| --- | --- | --- |
| COc1ccc(C[C@H](N)C(=O)N[C@@H]2[C@H](O)[C@H](n3cnc4c(N(C)C)ncnc43)O[C@@H]2CO)cc1 | – | 2.24 µM (active) |
| FCOC(C(F)(F)F)C(F)(F)F | 22.4% | – |
| Cc1ccc(-c2ccc(CN3C(C(C)C)C(=O)N(Cc4cn(CCC5OCCCO5)nn4)CCS3(=O)=O)cc2)cc1 (centres undefined) | -27.2% | – |
| C[C@@H]1CC2=CCCC2[C@]2(O1)C(=O)N(CC1CC1)c1cccc(Br)c12 (some centres undefined) | 72.4% [at 8.59 µM] | – |
| COC1CC(OC2CC[C@@]3(C=O)C4CC[C@]5(C)C(C6=CC(=O)OC6)CC[C@@]5(O)C4CC[C@]3(O)C2)OC(C)C1O (some centres undefined) | – | 0.251 µM (active) |
| OCCN1CCN(CC/C=C2\c3ccccc3Sc3ccc(C(F)(F)F)cc32)CC1 | – | 12.6 µM (active) |
| CCOC(=O)C1C/C(=C\C(C)=O)c2cccc(C(F)(F)F)c2O1 (centres undefined) | 6.48% | – |
| CCCCC[C@H](O)/C=C/[C@@H]1[C@@H](CC(=O)CCC(=O)O)[C@@H](O)C[C@H]1O | -3.98% | – |
| COc1ccc2[nH]cc(CCNCc3ccc(Br)cc3)c2c1 | – | 15.8 µM (active) |
| CC/C=C\C/C=C\C/C=C\C/C=C\C/C=C\C/C=C\CCC(=O)NCCc1ccc(O)c(O)c1 | 11.2% | – |
| Cc1c(S(=O)(=O)O)oc2c1C(=O)C(=O)c1c-2ccc2c1CCCC2(C)C | 1.1% | – |
| O=S(O)S(=O)(=O)O | 2.36% | – |
| C=C(C(C)=O)C(O)c1ccc([N+](=O)[O-])cc1 (centres undefined) | -9.42% | – |
| CCCN(C/C=C\I)[C@@H]1CCc2cccc(O)c2C1 | – | 25.1 µM (active) |
| CC[C@]1(O)C(=O)OCc2c1cc1n(c2=O)Cc2cc3ccccc3nc2-1 | – | 2.82 µM (active) |
| CC(=O)[O][Sn]([c]1ccccc1)([c]1ccccc1)[c]1ccccc1 | – | 1 µM (active) |
| COc1cccc([C@@H]2Oc3ccc(Br)cc3C(=O)[C@H]2OC(=O)NCCc2ccc(OC)c(OC)c2)c1 | 52.3% | – |
| COc1ccc(Nc2ncnc3ccc(OC)cc23)cc1 | 15.2% | – |
| CC(C)(C)OC(=O)NCCCC1=CC2=CC(=O)C(C)(OC(=O)c3ccco3)C(=O)C2=CO1 (centres undefined) | -1.5% | – |
| COc1cccc(CC(=O)N2CCc3nc(COc4ccccc4)c4c(c3C2)CO[C@@H](C)C4)c1 | -8.64% [at 8.59 µM] | – |
| CCCCCCN1C[C@@H](O)[C@H](n2cc(C3CC3)nn2)C[C@H]1c1ccccc1 | -14.4% | – |
| C=C/C1=C/Cc2ccccc2[C@H](C[N+](=O)[O-])C(C(=O)OC)(C(=O)OC)C1 | -15.8% | – |
| O=C(Nc1cc(C(=O)Nc2ccc(S(=O)(=O)O)cc2)cc(C(=O)Nc2ccc(S(=O)(=O)O)cc2)c1)Nc1cc(C(=O)Nc2ccc(S(=O)(=O)O)cc2)cc(C(=O)Nc2ccc(S(=O)(=O)O)cc2)c1 | -1.03% | – |
| CC[N+]1(CCOC(=O)C(O)(c2ccccc2)c2ccccc2)CCCCC1 | 2.06% | – |
